Rab9 prom act: Rab9 promoter activation | Huh7 Rab9 promoter-luciferase reporter, luminescence, 24 h | Potency, µM (doses to about 9.22 µM), without a hit: top-dose activation, negative = inhibition, usual class: activators | hit rate 2.8% among 320,000; further: % of control where 0% means no effect; nearly all actives have a fitted effect of over 60% in size
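Huh7 cells stably carrying a Rab9 promoter-luciferase reporter, 1500 cells per well in OP-MEM I with 10% FBS, treated with compound 24 hours at 37C. Luciferase activity read by luminescence after 10 minutes with Amplite reagent.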
SMN2 splice enh: enhancers of SMN2 splice variant expression | HEK293 SMN2-luciferase splicing reporter, luminescence, 30-36 h | Potency, µM (doses to about 46.1 µM), for the others: top-dose activity change, positive = activation, actives largely listed as activators | hit rate 2.8% among 210,000; further: % of control where 0% means no effect; nearly all actives have a fitted effect of over 55% in size
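HEK293 cells carry an SMN2 minigene-luciferase reporter in which exon 7 inclusion puts luciferase in frame. Cells were seeded at 2000 cells/well, attached for 10-12 hours, then exposed to compounds for 30-36 hours at 37C before ONE-Glo luminescence.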
NPC1 promoter act: activates the NPC1 promoter; Huh7 NPC1 promoter luciferase reporter, 24 h; Potency, µM (doses to about 9.22 µM), for the others: top-dose activation, actives largely listed as activators; hit rate 2.4% among 320,000; AID 485313; further: % of control where 0% means no effect; nearly all actives have a fitted effect of over 60% in size
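Luminescence read-out of NPC1 promoter-driven luciferase in stably transfected Huh7 cells; compounds delivered in DMSO and left 24 h at 37C, 5% CO2, qHTS titration format.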
FLuc modulator: counter-screen for miR-21 project: firefly luciferase inhibitors or activators; P08659; purified FLuc, Km substrates, luminescence inhibition; Potency, µM (top dose mostly 57.5 µM), without a hit: at the top dose activity change, negative = inhibition, actives largely listed as inhibitors; hit rate 6.9% among 360,000; AID 588342;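 further: plate controls were vehicle for no effect and reference inhibitor for full effect; nearly all actives have a fitted effect of over 55% in size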
Target sequence (P08659 whole entry, looked up): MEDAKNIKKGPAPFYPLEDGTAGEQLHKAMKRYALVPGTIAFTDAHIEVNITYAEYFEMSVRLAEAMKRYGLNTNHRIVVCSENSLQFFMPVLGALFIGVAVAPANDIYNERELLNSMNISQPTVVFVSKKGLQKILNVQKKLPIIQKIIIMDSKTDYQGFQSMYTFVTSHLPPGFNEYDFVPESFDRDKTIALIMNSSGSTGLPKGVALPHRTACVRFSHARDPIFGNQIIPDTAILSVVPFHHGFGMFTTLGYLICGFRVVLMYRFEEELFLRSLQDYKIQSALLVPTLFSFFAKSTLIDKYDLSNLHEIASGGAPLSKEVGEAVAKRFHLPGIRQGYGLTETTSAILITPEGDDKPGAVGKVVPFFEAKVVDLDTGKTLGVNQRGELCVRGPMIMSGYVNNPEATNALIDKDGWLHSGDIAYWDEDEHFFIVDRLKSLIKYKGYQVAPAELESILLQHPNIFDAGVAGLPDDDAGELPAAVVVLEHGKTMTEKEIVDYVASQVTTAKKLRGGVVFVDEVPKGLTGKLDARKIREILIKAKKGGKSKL
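Purified P. pyralis luciferase (10nM final) with 10uM D-luciferin and 10uM ATP (Km levels) in 50mM Tris acetate pH 7.5, 10mM Mg acetate, 0.01% Tween-20, 0.05% BSA; qHTS 6-point titration, ~60 µM downward; luminescence read.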
ELG1 genotoxic: inducers of genotoxicity in HEK293T ELG1-luciferase cells; HEK293T ELG1-luciferase reporter, luminescence, 16 h; Potency, µM (titrated, usually from 46 µM), inactives show top-dose activity change, positive = activation, usual class: activators; hit rate 1.3% among 330,000; AID 504466; further: % of control where 0% means no effect; nearly all actives have a fitted effect of over 60% in size
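Genotoxic stress is detected as increased luminescence from luciferase-tagged ELG1 in HEK293T cells, measured with ONE-Glo after a 16 hr treatment at 37 °C.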
ELG1 DNA repair: ELG1-dependent DNA repair inhibition; HEK293T ELG1-luciferase reporter, luminescence, 16 h; DNA damage induced by 5-fluorouridine; Potency, µM (series often up to 46.1 µM), inactives show top-dose activity change, negative = inhibition, usual class: inhibitors; hit rate 2.3% among 330,000; further: on the % scale 0 is the no-effect control and ±100 the full control effect; nearly all actives have a fitted effect of over 55% in size
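5-Fluorouridine DNA damage + compound/DMSO, 2,000 cells/well, 16 h, 37 °C/5% CO2. ONE-Glo, 30 min RT, luminescence. Readout = decrease in reporter signal.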
The depositor's hits bear a star; ? = inconclusive; nt = not tested or not shown; [ ] = remark or other dose. Hits are enriched below; roughly 9.2% of the tested compounds scored in any of these assays. The call rests on the fitted dose curve; in most records, active means well fitted curve in the direction sought with a large enough effect; inconclusive means small, poorly fitted or top-dose-only effect, or another doubt; inactive means no such curve, though single readings can be large; an effect the other way counts as inactive or inconclusive. Potency means the concentration at half of the fitted maximal effect.

SMILES	Rab9 prom act	SMN2 splice enh	NPC1 promoter act	FLuc modulator	ELG1 genotoxic	ELG1 DNA repair
O=[N+]([O-])c1cccc(/C=N/Nc2nc(NCc3ccccc3)nc(N3CCOCC3)n2)c1	1%	12%	-1%	-1%	13%	7%
Cc1ccc(C(=O)Nc2cc3ccccc3oc2=O)cc1	?	nt	0.71µM*	0.076µM*	?	?
O=C(C1CC1)N1CCN(c2ccc(O)cc2)CC1	1%	nt	8%	0%	1%	?
CC1CCN(C(=O)COC(=O)c2ccc3c(c2)OCO3)CC1	3.5µM*	21%	?	17µM*	?	?
Cc1cc(C(F)F)n2nc(C(=O)Nc3cccc(Cl)c3C)nc2n1	nt	-6%	nt	-1%	nt	nt
O=C(N/N=C/c1ccc2nccnc2c1)c1ccncc1	0%	nt	-8%	?	-1%	-1%
Cc1ccc(S(=O)(=O)N2CCCC2=O)c(C)c1N(C)S(C)(=O)=O	7%	nt	-2%	0%	1%	7%
CCC(OC(=O)C1=Cc2ccccc2OC1)C(=O)NCc1ccco1 (stereo not drawn)	-2%	nt	-5%	5%	-6%	-8%
COc1ccc(/C=C/C(=O)c2ccc(Cl)s2)cc1O	6%	-12%	-5%	1.1µM*	?	?
O=C(Nc1ccccc1)OCCOc1cccc(Br)c1	7%	nt	2%	-9%	3%	2%
CC1CC(C)CN(C(=O)c2cccc(S(=O)(=O)N(C)c3ccccc3)c2)C1 (stereo not drawn)	4%	nt	-5%	2%	-5%	-10%
CCSC1=C(C#N)C(c2ccc(C)s2)CC(=O)N1 (stereo not drawn)	5%	0%	3%	27µM*	0%	-3%
CCOC(=O)c1ccc(NC(=O)C2Cc3ccccc3CN2S(=O)(=O)c2ccc(Cl)cc2)cc1 (stereo not drawn)	nt	-27%	nt	2%	nt	nt
Cc1ccc(CNC(=O)c2cccc(-n3cnc4cccnc43)c2)cc1	nt	nt	nt	2%	nt	nt
CCc1ccc(NC(=O)Nc2ccc3c(c2)CCC3)cc1	?	nt	?	-5%	?	?
S=C(c1ccc(-c2ccc(Cl)c(Cl)c2)o1)N1CCOCC1	1.8µM*	11µM*	2.2µM*	2.7µM*	6.5µM*	?
COc1ccc(NC(=S)NC(=O)C2CCC2)cc1	4.5µM*	nt	?	17µM*	?	?
Fc1ccccc1/C=C/c1ccc2ccccc2n1	2.2µM*	0.89µM*	4µM*	0.15µM*	0.33µM*	?
NC(=O)COC(=O)[C@H](Cc1c[nH]c2ccccc12)NC(=O)c1ccc(F)cc1	3%	nt	-4%	24µM*	-2%	4%
C/C(=N/NC(=O)c1ccc(Br)s1)c1cccnc1	?	nt	28%	15µM*	11%	?
Cc1ccc2nc(Cl)c(/C=C/C(=O)c3ccco3)cc2c1	3.5µM*	nt	?	-23%	16%	?
CCOC(=O)C1=NN(c2cccc(Cl)c2)C2=NC(C)=C(C(=O)OC)C(c3cccs3)N12 (stereo not drawn)	-3%	-10%	-12%	0%	-5%	21µM*
Cn1c(C(=O)NCc2ccc3c(c2)OCO3)cc2sccc21	1%	8%	0%	-17%	4%	-6%
C=C(C)CSc1nncn1/N=C/c1ccc(OC)cc1	4µM*	?	?	12µM*	?	?
CCOC(=O)c1sc(NC(=O)c2ccc(S(=O)(=O)N3CCCCC3)cc2)nc1-c1ccccc1	-3%	-61%	-1%	3%	-8%	21µM*
SMILES	Rab9 prom act	SMN2 splice enh	NPC1 promoter act	FLuc modulator	ELG1 genotoxic	ELG1 DNA repair
COC(=O)c1cc(-c2ccc(OC)c(OC)c2)n[nH]1	14%	-16%	-2%	-16%	17%	?
Nc1cc([N+](=O)[O-])ccc1C(=O)O	nt	-6%	nt	nt	nt	nt
C/C(=N\NC(=O)c1ccc(F)cc1)c1cccc(NC(=O)c2ccco2)c1	30%	3%	20%	4.8µM*	2%	3%
O=C(OCc1cccc([N+](=O)[O-])c1)c1ccc[nH]c1=O	2%	nt	-2%	-1%	-4%	10%
O=C(CCc1nnc(-c2ccc(-c3ccccc3)cc2)o1)N1CCCCC1	?	nt	?	13µM*	?	?
Cc1cccc(N2CCN(C(=O)c3ccc(N4CCCC4=O)cc3)CC2)c1C	0%	-34%	0%	0%	-11%	18µM*
CC(C)(C)NC(=O)c1ccc2c(c1)N(CC(=O)N1CCCCC1)C(=O)C(C)(C)O2	-5%	nt	-1%	-3%	0%	-2%
CCOC(=O)c1cc2c(=O)n3ccccc3nc2n(C(C)C)c1=NC(=O)c1c(-c2c(F)cccc2Cl)noc1C	-2%	-3%	-14%	-4%	-13%	5.8µM*
O=C(NCc1ccc(Cl)cc1)C(=O)NCC(c1ccco1)S(=O)(=O)c1cccs1 (stereo not drawn)	nt	nt	nt	-3%	nt	nt
Cc1ccc(-n2c(C)cc(-c3csc(N)n3)c2C)cc1	0%	0%	9%	11µM*	2%	28%
N#CC(C#N)=C1C=CC=CN1/C(=C\c1ccccc1)C(=O)c1cccs1	1%	8%	-3%	19µM*	-3%	-14%
O=C(Nc1ccncc1)C1CCN(S(=O)(=O)c2cccs2)CC1	1%	-14%	-3%	-3%	-4%	-11%
Cc1cc(/C=N/NC(=O)c2cc3ccccc3o2)c(C)n1C	-1%	nt	-2%	21µM*	-6%	?
CCOc1ccccc1C(=O)N1CC(=O)Nc2ccc(C)cc2C1c1ccccc1 (stereo not drawn)	nt	23%	nt	5%	nt	nt
O=C(Nc1ccc2c(c1)OCO2)c1cnc(Cl)c(Cl)c1	3.5µM*	nt	?	7.6µM*	17%	?
O=C(/C=C/Nc1ccc(Br)cc1F)c1ccco1	0.71µM*	1.1µM*	1.1µM*	0.24µM*	0.33µM*	?
O=C(NCCN1C(=O)S/C(=C\c2ccc(Cl)cc2)C1=O)c1ccc(F)c(S(=O)(=O)N2CCOCC2)c1	?	6%	?	-14%	?	?
COc1ccc(C2CC(c3ccc(OC)cc3O)=NN2C(=O)c2ccccc2)cc1 (stereo not drawn)	5%	nt	-4%	4%	0%	-29%
CCn1c(SCC(=O)Nc2nc3ccccc3s2)nnc1-c1ccc(Br)cc1	0%	-12%	-3%	1%	0%	6%
COc1cc([N+](=O)[O-])cc(/C=N/NC(=O)c2cncc(Br)c2)c1O	-3%	nt	-8%	-12%	5%	23µM*
Nc1ccc(-c2ncc(-c3ccccc3)o2)cc1	-33%	nt	-17%	1.5µM*	?	?
CCOC(=O)c1c(-c2ccc(C)s2)csc1NC(=O)c1ccco1	5%	-25%	6%	2%	2%	4%
O=C(Cn1nc(-c2ccccc2)nc1-c1ccccc1)N1CCOCC1	-3%	-5%	4%	0%	-3%	-3%
O=C(Cn1c(-c2cccs2)cc2cc(F)ccc21)NCCc1ccc(Cl)cc1	nt	-4%	nt	0%	nt	nt
CCOC(=O)c1ccccc1-c1cn2cc(Cl)ccc2n1	8%	6%	-2%	15µM*	10%	?
CCCCc1cc2c(cn1)C(=O)C(C)(OC(C)=O)C(=O)C2 (stereo not drawn)	nt	2%[9.22 µM]	nt	nt	nt	nt

From PubChem
